Here are results for 91 molecules from PubChem BioAssay AID2732 (Emory University Molecular Libraries Screening Center, 2010).

Values joined by “and” are separate entries in the source; they are usually repeats but may differ in a detail not shown here. Identical values can stand only once. About 8,200 (3.7%) of roughly 220,000 compounds were called active.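 The calls were made as follows: active = compounds that reduced the stress-induced luciferase reporter signal by more than about 70% of percent inhibition (limit read from the data); inactive = the rest.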 The sample as a whole holds a higher share of actives than the screen did. More than one record can exist for a structure, and the calls need not agree.

A short description of the experiment: inhibitors of CHOP promoter induction, primary screen, cell-based, unfolded protein response, luciferase reporter (AID 2732).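 Also: 0% = tunicamycin plus vehicle and 100% = wells without tunicamycin.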 Particulars: CHO-K1 CHOP-promoter luciferase, tunicamycin-induced, 15-18 h; at 10 µM; stronger effect = higher value.
With `CCCc1nc2ccccc2c(C(=O)OCC(=O)c2ccc3c(c2)NC(=O)CO3)c1CC`, the inhibition was 102% (active). As to `Cc1ccc(NS(=O)(=O)c2ccc(N/N=C/c3ccccc3OCC(=O)O)c([N+](=O)[O-])c2)c(C)c1`, the inhibition is -8.85% (inactive). Regarding `CCOC(=O)CNC(=O)CSc1nc2cccnc2n1CC`, the inhibition is 5.31% (inactive). In the case of `CC(C)Sc1nnc([C@H](Cc2ccccc2)NC(=O)OC(C)(C)C)o1`, the inhibition was 11.1% (inactive).

For the molecule `CN(C)C(=S)Nc1ccc(Br)cc1Cl`, the inhibition is -7.26% (inactive). As for `Cc1ccccc1Nc1c(-c2ccccc2)nc2ncccn12`, the inhibition was 1.44% (inactive).

For the molecule `CC(O)c1nc2c(c(=O)n(C)c(=O)n2C)n1C` (stereo unspecified), the inhibition is 10.6% (inactive). As to `O=C(CCn1c(=O)[nH]c2ccccc2c1=O)NCCCN1CCN(c2cccc(Cl)c2)CC1`, the inhibition was -9.62% (inactive). For `Clc1ccc(CSc2nnc3c(n2)[nH]c2ccccc23)cc1` the value was 10.8% (inactive); for `O=C(Nc1ccc(Cl)cc1)Nc1nnc(/C=C/c2ccccc2)s1`, 46.8% (inactive). For `Cc1ccc(OCC(=O)N/N=C/c2ccncc2)cc1` the value was 10% (inactive); for `CCN(CC)S(=O)(=O)c1cc([N+](=O)[O-])ccc1NNC(=O)Nc1ccccc1`, 94.6% (active); for `COc1ccc(C(=O)N/N=C(\C)CC(=O)Nc2ccc(Cl)cn2)cc1`, 4.2% (inactive).

On to `Cn1nccc1NC(=O)CC(CC(=O)O)c1ccccc1` (stereo unspecified), for which the inhibition was 25.4% (inactive). As for `Cc1ccc(C(=O)c2c(NC(=O)c3ccccc3)sc(C)c2C)cc1`, the inhibition is 53.1% (inactive). Take `C/C(Cl)=C\Cn1c(Nc2cccc(C)c2)nc2c1c(=O)n(C)c(=O)n2C`: the inhibition is 76.1% (active). Consider `O=C(COc1cc(Cl)c(Cl)cc1Cl)NC(=O)NC1CCCC1`, for which the inhibition was 91% (active).

For `N#Cc1c(NCCO)ccc([N+](=O)[O-])c1NCCO`, the inhibition was 14.8% (inactive).

`Cc1cc(C)nc(Nc2cc([N+](=O)[O-])ccc2C)n1`: the inhibition is 0.9% (inactive). On to `CC(C)Cc1nc(Cl)c(C#N)c2c1CCC2`, for which the inhibition was 17.9% (inactive). Regarding `Cc1cc(C)cc(OCc2nnc(SCC(=O)Nc3ccccc3)o2)c1`, the inhibition was 91.5% (active). Take `CO/N=C/c1ccc(N2CCN(C(=O)c3cccc(Cl)c3)CC2)c([N+](=O)[O-])c1`: the inhibition is 71.8% (active). Take `COc1ccc(C(=O)Nc2ccc(CN3CCOCC3)cc2)cc1`: the inhibition is -29.9% (inactive). With `C=C(C)COc1ccc(-c2nc(N)ncc2-c2ccccc2OC)c(O)c1`, the inhibition is 7.39% (inactive). For `COc1c(O)cc2oc(-c3ccc(O)c(O)c3)cc(=O)c2c1O` the value was -13.9% (inactive). As to `CCCn1c(C)cc(/C=C(\C#N)C(=O)OCC(=O)Nc2cc(OC)c(OC)c(OC)c2)c1C`, the inhibition is 9.36% (inactive). With `O=C(Cc1ccccc1)Nc1c(Cl)ccc2nsnc12`, the inhibition is -1.48% (inactive). For `NC(N)=N/N=C/c1ccc(Cl)c([N+](=O)[O-])c1` the value was -23.8% (inactive); for `Fc1ccc(Nc2nnns2)cc1`, 3.88% (inactive); for `CN(C)CCCN(Cc1cc2cc3c(cc2[nH]c1=O)OCCO3)C(=O)NC1CCCCC1`, 5.43% (inactive). `CCc1ccccc1NC(=O)/C(=C/c1ccccc1)c1ccccc1`: the inhibition is 84.8% (active). Take `CCn1c(=O)c([N+](=O)[O-])c(NCc2ccc3c(c2)OCO3)c2ccccc21`: the inhibition is 22.4% (inactive). For `N#C/C(=C\c1ccc(-c2cccc([N+](=O)[O-])c2)o1)C(=O)NCCN1CCOCC1`, the inhibition is 27.9% (inactive).

With `COCc1cc(=O)oc2cc(NS(=O)(=O)c3ccc(C)cc3)ccc12`, the inhibition is 9.01% (inactive). For `Cc1nc2nc(SCC(=O)c3ccccc3)[nH]c2cc1Br`, the inhibition was -0.2% (inactive). As to `CCNC(=S)N1CCN(CCN=CC2=C(O)CC(C)(C)CC2=O)CC1`, the inhibition was 13% (inactive). `O=C(Nc1ccccc1)Nc1nnc(COc2ccccc2F)s1`: the inhibition was 9.53% (inactive). Under `O=c1c(-c2ccc(Cl)cc2)[n+]([O-])c2ccccc2n1OCc1nc2ccccc2[nH]1` stands 11.1% (inactive). For `CC1CC(=O)Nc2ccccc2N1S(=O)(=O)c1cccs1` (stereo unspecified) the value was 4.64% (inactive); for `CC(=O)Nc1ccc(S(=O)(=O)N2CCN(CCCOc3cc(C)ccc3C)CC2)cc1`, 71.1% (active); for `CCOc1cc(/C=N/O)cc(Br)c1OC`, 23.6% (inactive). For `COCCCNC(=O)C1CCN(c2ccc(N3CCOCC3)nn2)CC1` the value was -10.8% (inactive); for `Cc1ccc(NC(=O)c2nc[nH]c2C(=O)N[C@@H](CCCCNC(=O)OC(C)(C)C)C(=O)OC(C)(C)C)cc1`, 60.9% (inactive); for `CCN(CC)S(=O)(=O)c1ccc2nc(CSc3nnnn3-c3ccc(O)cc3)[nH]c2c1`, 29.3% (inactive). Take `COc1cc(OC)nc(S(C)(=O)=O)n1`: the inhibition was -18.2% (inactive).

On to `C/C(=N\OCC(=O)O)c1ccc(Cl)cc1`, for which the inhibition is -4.7% (inactive). As to `COc1ccc(-c2nc(-c3ccccc3)no2)c(OC)c1`, the inhibition was 81.4% (active). Turning to `N#Cc1ccc(Oc2ccc(C(F)(F)F)cc2NC(=O)c2ccc(F)cc2)cc1`, the inhibition is 6.42% (inactive). On to `S=C(NCCc1ccccc1)NCc1ccccc1Cl`, for which the inhibition is 76.7% (active). As for `COc1ccc(CN2CCOC2=O)cc1OC`, the inhibition is -5.21% (inactive). `Cc1ccc(C2(c3ccc(C)cc3)NC(=O)N(Cc3c(C)noc3C)C2=O)cc1`: the inhibition was 92.8% (active).

On to `CCOc1ccc2nc(Cl)c(C3CC(c4ccccc4)=NN3C(=O)c3cccs3)cc2c1` (stereo unspecified), for which the inhibition is 90.5% (active). Under `CCc1nnc(NC(=O)c2sc3nc(C)cc(COC)c3c2N)s1` stands -32% (inactive); under `COc1c(C=O)c(CCN(C)C(=O)c2ccc(F)cc2)cc2c1OCO2`, -10.2% (inactive); under `COc1ccc(N=C(C)c2sc3ccccc3c2O)cc1`, 1.74% (inactive). For `Cc1nc2c(ncn2-c2ccccc2)c(=O)n1NC(=O)CN1CCCC1` the value was 9.81% (inactive). Regarding `Cn1nc(C(F)(F)F)cc1-c1ccc(/C=C(\C#N)C(=O)c2cccc(C(F)(F)F)c2)s1`, the inhibition is -6.02% (inactive). In the case of `Cc1ncn2cc(-c3ccc(Cl)cc3Cl)[nH]c(=O)c12`, the inhibition was 13.6% (inactive). For `CCOc1ccccc1C1C(C(=O)OC)=CN(C)C=C1C(=O)OC` the value was 2.4% (inactive); for `O=C(NCC(c1cccs1)N1CCOCC1)c1cc(-c2ccccn2)nc2ccccc12` (stereo unspecified), 7.03% (inactive); for `COc1ccc(/C=C/C(=O)Nc2c(C)nn(C)c2C)cc1COc1ccc(Br)cc1`, 105% (active).

For the molecule `NC(N)=N/N=C/c1ccc(OCc2ccc(Cl)cc2Cl)cc1`, the inhibition was 108% (active). `O=C(/C=C/c1ccccc1)N/C(=C/c1ccccc1)C(=O)Nc1ccccc1O`: the inhibition is -0.94% (inactive). In the case of `Cc1nc(C)c(C(=O)N(c2ccc(C)c(C)c2)C(C(=O)NCc2ccco2)c2ccccc2)s1` (stereo unspecified), the inhibition is -35.7% (inactive). `Cc1ccc2nc(-c3cccc(Br)c3)cc(C(=O)Nn3cnnc3)c2c1`: the inhibition was 6.71% (inactive). As for `CCOC(=O)c1cc2cc(-c3c(C(=O)OCC)oc4cc(O)cc(O)c4c3=O)ccc2o1`, the inhibition was 105% (active). For `CC(C)c1ccc2c(c1)c(SC(C)(C)C)c(CC(C)(C)C(=O)O)n2Cc1ccc(Cl)cc1`, the inhibition was -15.8% (inactive) and 96.6% (active). Under `O=C(O)c1ccc(/C=N/Nc2nc(N3CCCCC3)nc(N3CCCCC3)n2)cc1` stands 5.9% (inactive).

In the case of `O=[N+]([O-])c1cc([N+](=O)[O-])c2cccnc2c1O`, the inhibition is 16.7% (inactive). With `CCOC(=O)c1oc2c(CN3CCN(C)CC3)c(O)ccc2c(=O)c1-c1ccc(Br)cc1`, the inhibition is -10.9% (inactive). Under `COC(=O)c1sc(SC)c(S(=O)(=O)C(C)C)c1N/N=C(\C#N)S(=O)(=O)c1ccccn1` stands 5.06% (inactive). Under `Cc1ccc(OCc2nnc(NC(=O)OCC(C)C)s2)cc1` stands 91% (active). Consider `O=C(O)C1CC=CCC1C(=O)Nc1ccccc1C(=O)N1CCN(c2ccccc2)CC1` (stereo unspecified), for which the inhibition was 12.7% (inactive). As for `CCCn1c(C)cc(C(=O)COC(=O)c2c(C)nn(-c3ccccc3)c2C)c1C`, the inhibition was 52.2% (inactive). On to `Cc1ccc(NC(=O)c2sc3nc(N)c(C#N)cc3c2N)cc1`, for which the inhibition is -25.7% (inactive). On to `NC(=O)C1CCN(Cc2nc3c(Br)cc(Br)cc3c(=O)[nH]2)CC1`, for which the inhibition was 13.6% (inactive). For the molecule `Cc1cc(C)nc(SCc2cn3c(C)cc(C)nc3n2)n1`, the inhibition is 19.4% (inactive). Take `Nc1nnc(SCC(=O)NC2CCCc3ccccc32)s1` (stereo unspecified): the inhibition was 12.6% (inactive). Turning to `Cn1cc(Cl)c(C(=O)NNC(=S)Nc2cccc(Cl)c2)n1`, the inhibition was 9.14% (inactive). Consider `CN(Cc1nc(-c2cnccn2)no1)Cc1n[nH]c2c1CCCCC2`, for which the inhibition is 0.16% (inactive). Take `COc1ccc(C(=O)C2CCCN(C(=O)c3cnsn3)C2)c(C)c1` (stereo unspecified): the inhibition is 1.06% (inactive). Consider `O=C(COC(=O)c1n[nH]c2ccccc12)NCc1ccccc1`, for which the inhibition is 38.6% (inactive).

With `Cc1nn(Cc2ccc(Cl)cc2)c(Cl)c1/C=N/NC(=O)c1cccnc1`, the inhibition was -12.2% (inactive). For the molecule `Oc1ccc(/C=N/N(Cc2ccccc2)c2ccccc2)cc1`, the inhibition was 97.5% (active). Under `Cc1ccc(-n2c(=O)cc(N3CCN(Cc4ccccc4)CC3)[nH]c2=O)cc1` stands -31.4% (inactive); under `Cn1cccc1-c1nc2ccccc2n1C`, -2.65% (inactive).

For the molecule `Nc1nnn(CC(=O)N/N=C/c2ccc(O)cc2)n1`, the inhibition is -8.23% (inactive).

With `CCN(CC)C(=O)CSC(Nc1cccc(F)c1)=C(C#N)C#N`, the inhibition was -25.7% (inactive). Under `COc1cc(NC(=O)Nc2ccc(C)cc2)cc([N+](=O)[O-])c1` stands 71.2% (active); under `COc1ccc(N(Cc2ccccc2)S(=O)(=O)c2cccc(C(=O)O)c2)cc1`, 3.03% (inactive).

For the molecule `CSc1ccccc1NC(=O)CN(C)CC(=O)Nc1ccc(Cl)cc1[N+](=O)[O-]`, the inhibition was 18.7% (inactive).
